DT40 TDP1 CPT = qHTS for Inhibitors of human tyrosyl-DNA phosphodiesterase 1 (TDP1): qHTS in cells in presence of CPT. AID 686979, 2013. Potency, µM (top dose mostly 46.2 µM), for inactives: at the highest dose activity change, negative = growth inhibition, actives largely listed as inhibitors. chicken DT40 Tdp1-/-;hTDP1 cells + 20 nM CPT, ATP luminescence, 48 h. 12% of 420,000 active; note: nearly all actives have a fitted effect of over 55% in size
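Chicken DT40 Tdp1-/- cells complemented with human TDP1, 400 cells/well, exposed to compounds plus 20 nM camptothecin for at least 48 h at 37 C; viability read as ATP content by CellTiter-Glo luminescence.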
HT1080NT lethal = qHTS for induction of synthetic lethality in tumor cells producing 2HG: qHTS for the HT-1080-NT fibrosarcoma cell line; HT-1080-NT fibrosarcoma viability, CellTiter-Glo ATP luminescence, 48 h; Potency, µM (doses to about 46.1 µM), for the others: at the highest dose activity, negative = less viability, hits mostly cytotoxic; 1.6% of 360,000 active;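 note: NT is the 2HG producing partner of a matched IDH1 knockdown line; 0% = DMSO-treated cells and -100% = media-only wells without cells; nearly all actives have a fitted effect of over 55% in size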
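HT-1080-NT fibrosarcoma cells (2HG-overproducing), 750 cells/well in RPMI with 5% FBS, dosed after 2 h and incubated 48 h at 37C. CellTiter-Glo luminescence normalized to DMSO and no-cell wells; concentration-response curves fitted and classed.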
TDP1 cell noCPT = qHTS for Inhibitors of human tyrosyl-DNA phosphodiesterase 1 (TDP1): qHTS in cells in absence of CPT. DT40 Tdp1-/- hTDP1 cells, no CPT, ATP luminescence, 48 h. Potency, µM (doses to about 46.2 µM), without a hit: at the highest dose activity change, negative = growth inhibition, actives largely listed as inhibitors. 15% of 420,000 active. AID 686978, 2013; note: nearly all actives have a fitted effect of over 55% in size
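A cellular qHTS used chicken DT40 cells lacking endogenous Tdp1 but carrying stably transfected human TDP1. Compounds were applied without camptothecin, and cell growth kinetics were judged by ATP-dependent luminescence after ≥48 hr.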
HT1080 IDH1KD tx = qHTS for induction of synthetic lethality in tumor cells producing 2HG: qHTS for the HT-1080-IDH1KD cell line; HT-1080 IDH1 knockdown viability, ATP luminescence, 48 h; Potency, µM (doses to about 46.1 µM), for inactives: top-dose activity, negative = toxicity, usual class: cytotoxic; 2% of 360,000 active; AID 686971, 2013;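 note: 0% = DMSO wells and -100% = cell-free medium wells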
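HT-1080-IDH1KD cells (IDH1 knocked down), 750/well in RPMI with 5% FBS, treated with compound 48 h at 37 degrees C. Viability by CellTiter-Glo luminescence, normalised to DMSO and no-cell wells; concentration-response curves classed.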
KB-3-1 cytotox = qHTS assay for MDR1-selective chemotherapeutics: Primary screen using the parental adenocarcinoma cell KB-3-1; 1.4% of 400,000 active; KB-3-1 viability, CellTiter-Glo ATP luminescence, 72 h; Potency, µM (titrated, usually from 46.1 µM), most hits filed as cytotoxic; note: nearly all actives have a fitted effect of over 60% in size
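Cytotoxicity measured as CellTiter-Glo luminescence after 72 h at 37 C. Compound titrations were pinned onto drug-naive KB-3-1 parental adenocarcinoma cells grown in DMEM with 10% FBS, and normalized data fitted to concentration-response curves.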
KB-V1 cytotox = qHTS assay for MDR1-selective chemotherapeutics: Primary screen using the drug-selected MDR subline cells KB-V1; KB-V1 MDR cells viability, CellTiter-Glo, 72 h; Potency, µM (series often up to 46.1 µM), usual class: cytotoxic; 3.4% of 400,000 active; note: nearly all actives have a fitted effect of over 60% in size
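Luminescent ATP read-out (CellTiter-Glo, 10 min) measures survival of drug-selected KB-V1 MDR cells after 72 h, 37 degrees C compound exposure. Medium: phenol-red-free DMEM, 10% FBS. Values from fitted concentration-response curves.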
The depositor's hits bear a star; i = inactive; ? = inconclusive; . = no result shown; ! = a repeat was not active; [ ] = dose if it differs, or a comment. The list is not random: actives were taken first. Their share in the collection is about 19%. Calls come from the whole dose curve; as a rule, active = well fitted curve in the direction sought with a large enough effect; inconclusive = small, poorly fitted or top-dose-only effect, or another doubt; inactive = no such curve, though single readings can be large; an effect the other way counts as inactive or inconclusive. Unless noted, % is set by controls: 0 for no effect and ±100 for the full control effect; potency is the fitted concentration of half-maximal effect.

SMILES | DT40 TDP1 CPT | HT1080NT lethal | TDP1 cell noCPT | HT1080 IDH1KD tx | KB-3-1 cytotox | KB-V1 cytotox
COc1ccc(CN2CCC(C(=O)c3cccc(Cl)c3)CC2)cc1 | -3.5% | 6.4% | 2.7% | 14.0% | i | i
COc1ccccc1C(=O)N(Cc1ccccc1)c1ccc(C)cc1 | 14.6µM* | -2.1% | ? | -4.0% | ? | ?
O=C(NC(=S)Nc1ccc(CN2CCCCC2)cc1)c1cccc(OCc2ccccc2)c1 | 9.2µM* | ? | 11.6µM* | 20.6µM* | i | ?
COc1ccc(SCC(=O)c2cc(C)c(OC(=S)N(C)C)c(C)c2)cc1 | 20.6µM* | -12.8% | ? | -15.2% | i | i
CC(=O)c1cccc(N=C2NC(=O)CS2)c1 | 9.3% | 8.0% | 4.8% | 9.3% | i | 6.51µM*
COc1ccc(OCCSc2nnc(C)n2-c2ccccc2)cc1 | 29.1µM* | -8.0% | 25.9µM* | -3.5% | i | i
COc1ccc(-n2c(=O)c(-c3ccc(Cl)cc3)nc3cncnc32)cc1 | 7.2% | . | -4.4% | . | . | .
CCC(C)CN1C(=O)CN(S(C)(=O)=O)CC1(C)C(=O)Nc1c(C)cccc1C (stereo not drawn) | -24.3% | 18.3% | 2.3% | 23.0% | i | i
COc1ccc(Br)cc1-c1nc(CCl)cs1 | 13µM* | 2.9% | 14.6µM* | 9.5% | i | i
COc1cc(CCC(=O)Nc2c(C(=O)N3CCN(c4ccccc4)CC3)oc3ccccc23)on1 | ? | 1.6% | 16.4µM* | -3.5% | i | i
CNc1ccc(C(=O)OCC(=O)NC(=O)NC2CCCC2)cc1[N+](=O)[O-] | -22.9% | 5.0% | 7.8% | 1.5% | i | i
COc1ccc(-c2nc3cnc(N4CCOCC4)nc3n(Cc3cccc(OC)c3)c2=O)cc1 | 9.9% | . | -18.7% | . | . | .
O=C1CCC[C@@H]2C[C@@]3(C[C@@H]4CCN1[C@H]24)Nc1cc(Cl)ccc1NC3=NCc1ccccc1 | ? | 2.9% | ? | -0.1% | i | i
CCc1ccc(/C=N/NC(=O)c2cc(-c3ccncc3)nc3ccccc23)s1 | 4.61µM* | ? | 3.26µM* | ? | 4.61µM* | i
COc1cccc2c1Oc1cc([N+](=O)[O-])cc(N(C)C(C)=O)c1C=C2 | ? | -8.8% | 20.6µM* | -3.2% | i | i
CCN(CC)CCNC(=O)c1nn(C)c2c1CS(=O)(=O)c1ccccc1-2 | 7.5% | . | -9.6% | . | i | i
COc1ccc(NCc2cc3cc4c(cc3n(CC(=O)Nc3cc(C)cc(C)c3)c2=O)OCO4)cc1 | . | . | . | . | i | i
c1ccc(-c2nnnn2-c2ccccc2)cc1 | 5.8% | 4.6% | 21.1% | -0.1% | i | i
CC(=O)Nc1ccc(/C=C/C(=O)c2ccc3c(c2)OCCO3)cc1 | ? | ? | ? | ? | i | i
CN(CC(=O)Nc1ccccc1N1CCCC1)S(=O)(=O)c1ccc(F)cc1 | ? | 1.3% | ? | -0.9% | i | i
O=C(OCCO)c1c(-c2ccccc2)oc2c1C(OCCO)CCC2 (stereo not drawn) | -20.5% | 28.6% | -18.5% | 4.2% | i | i
CCC(C)NC(=O)C1CCN(C(=O)c2cc3sccc3n2Cc2ccc(Cl)cc2)CC1 (stereo not drawn) | 3.66µM* | . | 2.06µM* | . | . | .
Cc1cc(NC(=O)C(C)SCC(=O)Nc2ccc(Br)cc2Br)no1 (stereo not drawn) | ? | 4.1% | 13µM* | 4.2% | i | i
CCN(CC)C(=O)CSC1=C(C#N)C(c2ccco2)C(C(=O)OCCOC)=C(C)N1 (stereo not drawn) | 20.6µM*! | -8.6% | ? | 12.9% | i | i
CC(C)CNS(=O)(=O)c1ccc(S(=O)(=O)N2CCN(C3CCCC3)CC2)cc1 | -4.2% | -2.9% | -27.9% | 12.7% | i | ?
SMILES | DT40 TDP1 CPT | HT1080NT lethal | TDP1 cell noCPT | HT1080 IDH1KD tx | KB-3-1 cytotox | KB-V1 cytotox
Cc1ccc(NC2=C(N3CCOCC3)C(=O)c3ccccc3C2=O)cc1 | 20.6µM* | ? | 25.9µM* | ? | i | ?
CCn1c(SCC(=O)N2CCCCCC2)nc2ccccc2c1=O | 20.6µM* | -7.6% | ? | 2.7% | i | 9.2µM*
COc1cccc(NC(=O)CCS(=O)(=O)c2cc3c(cc2Cl)NC(=O)CO3)c1 | -8.4% | 3.8% | 16.2% | 3.3% | i | ?
Cc1nc2c(-c3ccccc3)c(C)nn2c(C)c1CCC(=O)NCc1ccccc1 | -21.2% | . | ? | . | i | i
O=C(Oc1ccccc1)N1CCCCC1 | -5.3% | -3.2% | -2.5% | -1.3% | i | i
Cc1ccc(SC[C@H](CC(C)C)N2CCN(CCc3ccccc3)CCC2=O)cc1 | ? | -24.7% | ? | -14.8% | ? | i
COC(=O)c1ccc(CSc2ccc3nnc(-c4ccc(F)cc4)n3n2)o1 | ? | -12.7% | 20.6µM* | 0.2% | i | i
CCOC(=O)N1CCC(NC(=O)c2ccc3c(c2)N(Cc2ccc(C)cc2)CCS3)CC1 | 20.6µM* | -4.4% | 20.6µM* | -2.3% | i | i
COc1cccc(NC(=O)CCC(=O)N2Cc3ccccc3Oc3ncccc32)c1 | -23.6% | . | -17.6% | . | i | i
CCn1c(=O)c2cc(C(=O)N3CCN(C)CC3)sc2c2ccccc21 | 4.7% | -27.4% | ? | -5.8% | i | i
CC(=O)Nc1ccc(S(=O)(=O)Nc2cccc(-c3csc(C)n3)c2)cc1 | 20.6µM* | -26.8% | ? | ? | i | i
COc1ccc(-c2csc(NC(=O)c3c(OC)cccc3OC)n2)cc1 | -29.5% | 4.1% | ? | -0.2% | i | i
CCOC(=O)c1cc2c(=O)c3cc(C)ccc3oc2nc1C | ? | 28.6% | 14.6µM* | 11.6% | i | i
C[C@@H](c1ccccc1)N1C[C@H]2CCCN2c2cc(Br)ccc2S1(=O)=O | 18.4µM* | ? | ? | ? | ? | ?
NC1=NC[C@H](CC2CCCCC2)N1CCc1cc(C(F)(F)F)cc(C(F)(F)F)c1 | 5.8µM* | ? | 7.31µM* | ? | ? | ?
O=C(CCCCCBr)N1CCC(CC2CC(c3ccc(Cl)cc3)=NO2)(C(=O)NCC2CCCCC2)CC1 (stereo not drawn) | -28.8% | -0.3% | ? | 0.3% | i | ?
